From PubChem BioAssay (NCATS)
Values joined by “and” are separate entries in the source; they are usually repeats but may differ in a detail not shown here. Identical values can stand only once. Inconclusive results are not listed. Active and inactive are the calls of the source. Unless noted, the call rests on the fitted dose curve; in most records, active means well fitted curve in the direction sought with a large enough effect; inconclusive means small, poorly fitted or top-dose-only effect, or another doubt; inactive means no such curve, though single readings can be large; an effect the other way counts as inactive or inconclusive.

Legend:
[1] = P-glycoprotein substrates identified in KB-8-5-11 adenocarcinoma cell line, qHTS therapeutic library screen (AID 1346987); further: potency means the concentration at half of the fitted maximal effect; nearly all actives have a fitted effect of over 65% in size
In short: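 Luminescence from CellTiter-Glo, read 5 min after addition, quantified survival of KB-8-5-11 (P-gp-overexpressing) cells exposed to compounds for 72 h. AC50 was derived from concentration-response curves.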

[2] = system: Zika virus NS2B-NS3 protease (unlinked complex); test: Primary screen GU Rhodamine qHTS for Zika virus inhibitors: Unlinked NS2B-NS3 protease assay (AID 1347159); further: on the % scale 0 is the no-effect control and ±100 the full control effect; nearly all actives have a fitted effect of over 60% in size
In short: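 Unlinked NS2B/NS3, 25 nM; Rhod110 peptide, 1.5 microM; compounds, up to 114 microM. Reaction run 15 min at RT in 10 mM Tris-HCl pH 8.0, 0.01% Tween 20; kinetic fluorescence change fitted with a 4-parameter Hill model.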

[3] = system: Zika virus NS2B-NS3 protease (linked construct); test: Primary screen NINDS Rhodamine qHTS for Zika virus inhibitors (AID 1347160); further: nearly all actives have a fitted effect of over 55% in size; on activity change, negative = inhibition: on the % scale 0 is the no-effect control and ±100 the full control effect
In short: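 Single-chain NS2B-NS3 protease, 25 nM, pH 8.0; compounds preincubated 15 min. Activity: Rhodamine110 release from 1.5 microM substrate over 15 min, room temperature, data fitted to 4-parameter Hill.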

[4] = molecular target: Calcium and integrin-binding protein 1 (Homo sapiens) (UniProt Q99828); test: Primary qHTS for Identification of Calcium Integrin Binding Protein 1 (CIB1) Competitor (AID 1508620);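 further: GST tagged CIB1 binding a fluorescein labelled alphaIIb integrin peptide tracer; top concentration of the series differs between compounds; on the % scale 0 is the no-effect control and ±100 the full control effect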
In short: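 Fluorescence polarization competition: CIB1-GST (1 uM final) preincubated with compound 15 min at room temperature, then FITC-labeled alphaIIb peptide (100 nM final) added for another 15 min. Polarization read at Ex 480/Em 540.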

[5] = Primary qHTS for inhibitors of nuclear receptor binding SET domain protein 2 (NSD2) in an isogenic RCH-ACV NSD2 p.E1099K mutant (9B) (AID 1645876); further: potency means the concentration at half of the fitted maximal effect; nearly all actives have a fitted effect of over 70% in size
[6] = Primary qHTS for inhibitors of nuclear receptor binding SET domain protein 2 (NSD2) in an RCH-ACV wild type WT cells (2C) (AID 1645877); further: potency means the concentration at half of the fitted maximal effect; nearly all actives have a fitted effect of over 70% in size
[7] = molecular target: Glutathione peroxidase 1 (Homo sapiens) (UniProt P07203); test: Primary qHTS Assay for Inhibitors of Recombinant Selenoprotein Glutathione Peroxidase 1 (GPX1) (AID 1845191); further: nearly all actives have a fitted effect of over 65% in size; further: potency means the concentration at half of the fitted maximal effect; on activity, negative = inhibition: on the % scale 0 is the no-effect control and ±100 the full control effect
In short: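 GPX1 10 nM, GR 100 nM, GSH 1 mM, NADPH 0.5 mM, CHP 0.5 mM (final). 30-min cpd preincubation, RT. Ex340/Em450 read t=0, t=15 min.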

[8] = molecular target: Phospholipid hydroperoxide glutathione peroxidase GPX4 (Homo sapiens) (UniProt P36969); test: Primary qHTS Assay for Inhibitors of Recombinant Selenoprotein Glutathione Peroxidase 4 (GPX4) (AID 1845192); conditions: outcome: dose series up to 50 µM unless noted; further: nearly all actives have a fitted effect of over 65% in size; further: potency means the concentration at half of the fitted maximal effect; on activity change, negative = inhibition: on the % scale 0 is the no-effect control and ±100 the full control effect
In short: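 qHTS, GR-coupled: GPX4 200 nM + cpd 30 min RT → GSH 1 mM, NADPH 0.5 mM, GR 100 nM → CHP 0.5 mM start; fluor 340/450 at t0 and t15 min; no-enzyme wells as control.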

[9] = molecular target: Luciferin 4-monooxygenase (Photinus pyralis) (UniProt P08659); test: Primary firefly luciferase (FLuc) qHTS assay for identification of artifact compounds. (AID 1845220); further: nearly all actives have a fitted effect of over 60% in size;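 on activity change, negative = inhibition: plate controls were DMSO vehicle for no effect and no enzyme for full effect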
In short: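 Reaction readout was CCD-imaged luminescence, taken 5 min after adding 10 nM purified firefly enzyme to compound-treated wells holding 10 uM luciferin and ATP in pH 7.6 buffer.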

[10] = Primary fluorescence-based thiol-reactive (MSTI) qHTS assay for identification of artifact compounds. (AID 1845221);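 further: thiol-reactive compounds lower the probe fluorescence signal; nearly all actives have a fitted effect of over 65% in size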
In short: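 Compounds were incubated 1 h at room temperature in the dark with the MSTI probe (4 uM) in PBS pH 7.4, 2% DMSO. Signals were normalized between Acetyl-MSTI and MSTI.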

[11] = system: Nanoluciferase (engineered Oplophorus gracilirostris luciferase); test: Primary Nanoluciferase (NLuc) qHTS assay for identification of artifact compounds. (AID 1845222);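 further: NLuc secreted into diluted conditioned medium of S16 cells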
In short: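 Concentration-response data were obtained by luminescence after 5 min with Nano-Glo substrate at 1:100. The enzyme was diluted S16 NLuc-expressing cell medium, preincubated with compound for 15 min at RT. Curves were fitted with a 4-parameter Hill model.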

[12] = Primary redox qHTS assay for identification of artifact compounds. (AID 1845223);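 further: 0% = DMSO and 100% = reference compound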
In short: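 Redox-cycling detection via DTT (250 uM final) oxidation coupled to Amplex Red (25 uM)/HRP (250 mU/mL) in HBSS. 15 min preincubation plus 30 min after DTT, room temperature. Ex/Em 525/598 nm; 4-parameter Hill fit against DMSO and 10 uM DA3003.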

[13] = system: HeLa; test: Primary qHTS to identify gynecologic anti-cancer compounds using libraries of approved drugs and bioactive compounds (AID 1345084); conditions: Gynecologic cancer cell panel viability, ATPlite luminescence, 48 h; series mostly up to 57.5 µM; further: on the % scale 0 is the no-effect control and ±100 the full control effect; nearly all actives have a fitted effect of over 55% in size
In short: (§1)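 Luminescence from the ATPlite ATP-monitoring reagent indicates viable cell number; lower signal means cytotoxicity. Cells received compound 16 h after seeding and were exposed for 48 h across five concentrations.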

[14] = system: Hek293T; test: as above; conditions: Gynecologic cancer cell panel viability, ATPlite luminescence, 48 h, control line for the selectivity index; series mostly up to 57.5 µM
In short: as §1

[15] = system: JEG-3; test: as above; conditions: Gynecologic cancer cell panel viability, ATPlite luminescence, 48 h; series mostly up to 57.5 µM
In short: as §1

[16] = system: Tov-21-G; test: as above; conditions: Gynecologic cancer cell panel viability, ATPlite luminescence, 48 h; series mostly up to 57.5 µM
In short: as §1

[17] = system: Tov112D; test: as above; conditions: Gynecologic cancer cell panel viability, ATPlite luminescence, 48 h; series mostly up to 57.5 µM
In short: as §1

[18] = qHTS drug screen for cell cycle checkpoint inhibitors in PARPi-resistant BRCA-mutant ovarian cancer cell lines. (AID 1963452; calls by dose curve); conditions: PEO1/OlaR viability, CellTiter-Glo luminescence, 96 h, stronger effect = lower value
In short: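 PEO1, PEO4 and PEO1/OlaR ovarian cancer cells, 600 per well, exposed 96 h at 37C to a dilution series. Viability read by CellTiter-Glo luminescence, normalized to DMSO and empty wells; activity summarized as Z-AUC.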

[19] = measured here: PEO1 parental Z-AUC

Glutathione peroxidase 1 (Homo sapiens), sequence (P07203 whole entry, looked up): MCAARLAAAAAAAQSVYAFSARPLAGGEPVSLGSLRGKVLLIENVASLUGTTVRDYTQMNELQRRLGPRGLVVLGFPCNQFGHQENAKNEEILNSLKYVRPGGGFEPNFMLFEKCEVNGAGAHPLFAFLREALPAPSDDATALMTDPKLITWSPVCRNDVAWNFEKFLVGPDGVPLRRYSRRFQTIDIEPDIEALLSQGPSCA
Phospholipid hydroperoxide glutathione peroxidase GPX4 (Homo sapiens), sequence (P36969 whole entry, looked up): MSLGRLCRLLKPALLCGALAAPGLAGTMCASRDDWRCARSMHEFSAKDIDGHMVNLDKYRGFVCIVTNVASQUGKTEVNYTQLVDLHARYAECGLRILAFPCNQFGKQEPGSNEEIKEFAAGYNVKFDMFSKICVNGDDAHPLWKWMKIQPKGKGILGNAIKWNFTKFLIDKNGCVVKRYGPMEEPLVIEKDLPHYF
Calcium and integrin-binding protein 1 (Homo sapiens), sequence (Q99828 whole entry, looked up): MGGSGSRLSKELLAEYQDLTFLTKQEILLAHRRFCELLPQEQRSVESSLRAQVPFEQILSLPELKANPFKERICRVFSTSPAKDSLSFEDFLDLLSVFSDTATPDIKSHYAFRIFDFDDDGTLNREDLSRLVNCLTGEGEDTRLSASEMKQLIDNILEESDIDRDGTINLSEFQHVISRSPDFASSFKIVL

OC(CNCCc1c[nH]c2ccccc12)Cn1c2ccccc2c2ccccc21 (configuration not stated)
inactive: Potency [2] | Potency [3] | outcome [4] | Potency [7] | Potency [8] | Potency [9] | Potency [10] | Potency [11] | Potency [12] | Potency [13] | Potency [14] | Potency [15] | Potency [16] | Potency [17]
active: Potency [1] 16.4 µM | Potency [5] 5.15 µM | Potency [6] 4.59 µM

Cc1c(C(=O)NCCCO)cnn1-c1nc(-c2cccc(C(F)(F)F)c2)cs1
inactive: Potency [2] | Potency [3] | outcome [4] | Potency [7] | Potency [8] | Potency [9] | Potency [10] | Potency [11] | Potency [13] | Potency [14] | Potency [15] | Potency [16] | Potency [17]
active: Potency [5] 25.8 µM | Potency [6] 25.8 µM

c1ccc(Cn2c(-c3ccc(OCC(C4CCNCC4)n4c(-c5ccccc5)nc5ccccc54)cc3)nc3ccccc32)cc1 (configuration not stated)
-0.72: Z-AUC ([18]; measured here: PEO4 Z-AUC)
-0.228: Z-AUC [18, 19]
active: Potency [5] 6.61 µM | Potency [6] 5.9 µM
inactive: Potency [3] | outcome [4] | Potency [7] | Potency [8] | Potency [9] | Potency [11] | Potency [12] | Z-AUC [18] 0.308 | Potency [13] | Potency [14] | Potency [15] | Potency [16] | Potency [17]

COc1cc(N2CCN(C)CC2)ccc1Nc1nccc(-c2cn(C)c3cnccc23)n1
0.299: Z-AUC [18, 19]
active: Potency [1] 16.4 µM | Potency [5] 7.28 µM and 8.33 µM | Potency [6] 5.15 µM and 4.17 µM
0.437: Z-AUC ([18]; measured here: PEO4 Z-AUC)
inactive: Potency [2] | outcome [4] | Potency [7] | Potency [8] | Potency [9] | Potency [11] | Potency [12] | Z-AUC [18] -0.0606 | Potency [13] | Potency [14] | Potency [15] | Potency [16] | Potency [17]

C=CC(=O)Nc1cccc(Nc2nc(Nc3ccc(Oc4ccnc(C(=O)NC)c4)cc3)ncc2F)c1
-0.427: Z-AUC ([18]; measured here: PEO4 Z-AUC)
inactive: Potency [3] | outcome [4] | Potency [7] | Potency [8] | Potency [9] | Potency [10] | Potency [11] | Potency [12] | Z-AUC [18] -0.493 | Potency [15]
active: Potency [5] 10.3 µM and 5.9 µM | Potency [6] 10.3 µM and 6.61 µM
-0.105: Z-AUC [18, 19]

COc1ccc(-c2cc(C(O)C3CCCCN3)c3ccccc3n2)cc1 (configuration not stated)
inactive: Potency [2] | Potency [3] | outcome [4] | Potency [9] | Potency [10] | Potency [11] | Potency [12] | Z-AUC [18] -0.506
active: Potency [5] 7.42 µM | Potency [7] 20.2 µM | Potency [8] 22.7 µM
-0.334: Z-AUC ([18]; measured here: PEO4 Z-AUC)
-0.864: Z-AUC [18, 19]

CC[C@@H](C)[C@H]1C(=O)O[C@H](C(C)C)C(=O)N(C)[C@@H](C(C)C)C(=O)O[C@H](C(C)C)C(=O)N(C)[C@@H](C(C)C)C(=O)O[C@H](CC(C)C)C(=O)N1C
inactive: Potency [2] | Potency [3] | outcome [4] | Potency [7] | Potency [8] | Potency [9] | Potency [10] | Potency [11] | Potency [12] | Potency [15]
active: Potency [5] 5.41 µM | Potency [6] 2.16 µM

COC1CC(=O)C23C(=O)NC(CC(C)C)C2C(C)C(C)=CC3/C=C(\C)CCC(O)C1O (configuration not stated)
active: Potency [5] 3.99 µM | Potency [6] 2.24 µM
inactive: Potency [2] | Potency [3] | outcome [4] | Potency [7] | Potency [8] | Potency [9] | Potency [10] | Potency [11] | Potency [12] | Potency [13] | Potency [14] | Potency [15] | Potency [16] | Potency [17]

N#Cc1ccc2c(c1)CCN(CCC1CCC(NC(=O)c3ccnc4ccccc34)CC1)C2 (configuration not stated)
inactive: Potency [3] | Potency [9] | Potency [10] | Potency [11] | Potency [13] | Potency [14] | Potency [15] | Potency [16] | Potency [17]

CCN1CCC[C@@H]1CNC(=O)c1ccc2c(c1)NC(=O)/C(=C/c1ccccc1F)S2
active: Potency [5] 4.59 µM | Potency [6] 5.15 µM
inactive: Potency [2] | Potency [3] | outcome [4] | Potency [7] | Potency [8] | Potency [9] | Potency [10] | Potency [11] | Potency [12] | Potency [13] | Potency [14] | Potency [15] | Potency [16] | Potency [17]

CC1CCC2(NC1)OC1CC3C4CC=C5CC(O[C@@H]6O[C@H](CO)[C@@H](O[C@@H]7O[C@@H](C)[C@H](O)[C@@H](O)[C@H]7O)[C@H](O)[C@H]6O[C@@H]6O[C@@H](C)[C@H](O)[C@@H](O)[C@H]6O)CCC5(C)C4CCC3(C)C1C2C (some centres not stated)
active: Potency [5] 3.46 µM | Potency [6] 3.88 µM
inactive: Potency [2] | Potency [3] | outcome [4] | Potency [7] | Potency [8] | activity change, negative = inhibition [9] -5.29% [at 11.6 µM] | activity change, negative = thiol reactive [10] 179% [at 11.5 µM] | activity, negative = inhibition [11] -1.63% [at 11.6 µM] | activity change, negative = cytotoxicity [13] -18.6% [at 11.6 µM] | activity change, negative = cytotoxicity [14] -11.9% [at 11.6 µM] | activity change, negative = cytotoxicity [15] 4.54% [at 11.6 µM] | activity change, negative = cytotoxicity [16] -23.3% [at 11.6 µM] | activity change, negative = cytotoxicity [17] -18.2% [at 11.6 µM]
